In all, about 220,000 compounds went through this assay and about 910 (0.41%) were called active.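 How the source made its calls: active means primary inhibition above the hit cutoff, then over 50% inhibition at one or more dose response concentrations (cut at about 23% in these data, passing the limit was not always enough); inconclusive means conflicting primary data, or primary hits not chosen for dose response; inactive means low primary inhibition, or under 50% at every dose.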 Many of the other results were omitted from the sample, so actives are more common in it than they were. Potency and affinity values are given separately.

Inhibition data for 93 compounds are collected here from PubChem BioAssay AID1445 (SRMLSC, 2008).

The target in this experiment is Aminopeptidase N (Plasmodium falciparum (isolate 3D7)) (UniProt O96935). The experiment is described as follows: P. falciparum M1AAP inhibitors, biochemical, fluorogenic H-Leu-NHMec substrate, 1536-well (AID 1445).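 Further: plate controls were DMSO full reaction for no effect and no enzyme background for full effect.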 The settings on record: recombinant M1AAP, H-Leu-NHMec fluorogenic kinetic assay; at 30 µM, hits give high values unless noted.
Chain of Aminopeptidase N (Plasmodium falciparum (isolate 3D7)) (O96935 whole entry, looked up): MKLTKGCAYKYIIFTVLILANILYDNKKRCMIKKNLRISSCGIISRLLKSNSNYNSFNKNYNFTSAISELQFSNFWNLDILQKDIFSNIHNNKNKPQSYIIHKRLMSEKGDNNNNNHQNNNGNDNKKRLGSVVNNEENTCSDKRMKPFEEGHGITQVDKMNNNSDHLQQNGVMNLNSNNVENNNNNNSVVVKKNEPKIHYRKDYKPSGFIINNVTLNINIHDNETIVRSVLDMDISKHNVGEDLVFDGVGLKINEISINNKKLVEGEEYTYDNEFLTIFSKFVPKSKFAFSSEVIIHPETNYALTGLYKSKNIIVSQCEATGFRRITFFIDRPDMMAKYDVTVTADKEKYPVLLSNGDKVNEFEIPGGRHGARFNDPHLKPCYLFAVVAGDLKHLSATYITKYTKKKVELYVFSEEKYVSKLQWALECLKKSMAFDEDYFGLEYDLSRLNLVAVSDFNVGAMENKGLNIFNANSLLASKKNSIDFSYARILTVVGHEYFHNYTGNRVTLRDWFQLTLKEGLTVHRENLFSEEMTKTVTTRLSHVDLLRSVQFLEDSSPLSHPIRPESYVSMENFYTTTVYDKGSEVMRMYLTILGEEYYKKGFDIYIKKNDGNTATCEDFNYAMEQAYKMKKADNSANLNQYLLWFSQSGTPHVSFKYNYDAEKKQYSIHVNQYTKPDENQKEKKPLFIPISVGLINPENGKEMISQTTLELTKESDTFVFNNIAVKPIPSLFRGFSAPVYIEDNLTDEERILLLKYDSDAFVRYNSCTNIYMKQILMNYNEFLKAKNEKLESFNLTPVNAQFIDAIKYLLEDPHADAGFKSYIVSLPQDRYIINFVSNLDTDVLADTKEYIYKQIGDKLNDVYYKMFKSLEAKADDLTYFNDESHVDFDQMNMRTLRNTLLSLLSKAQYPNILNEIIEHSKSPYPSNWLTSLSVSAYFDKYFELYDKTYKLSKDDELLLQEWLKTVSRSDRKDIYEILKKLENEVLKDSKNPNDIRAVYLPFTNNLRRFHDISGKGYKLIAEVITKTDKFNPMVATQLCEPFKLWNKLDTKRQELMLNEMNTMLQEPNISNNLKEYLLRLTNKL
`COc1ccc(-c2cc(-c3nnc(-c4ccncc4)o3)c3ccccc3n2)cc1`: the inhibition – broadly, the drop in the measured response relative to a control, in per cent – was 7.37% (inactive).

`CCN=C1SC(CC(=O)NCCc2ccc(OC)c(OC)c2)C(=O)N1CC` (stereo not drawn): the inhibition is -3.87% (inactive).

With `CCOc1ccc(C(=O)N/N=C(/C)C2C(=O)c3ccccc3C2=O)cc1`, the inhibition was 4.51% (inactive).

With `Cc1ccc(N(CC(=O)NC(C)(C)C)C(=O)CS(=O)CC(=O)Nc2ccc3c(c2)OCO3)cc1` (stereo not drawn), the inhibition is 8.92% (inactive).

As to `O=C(Nn1c(Cc2ccccc2)nc2ccccc2c1=O)c1c(O)c2cccc3c2n(c1=O)CCC3`, the inhibition is -0.5% (inactive).

For `CCOc1ccccc1NC(=O)CCNC(=O)c1ccc(Cl)cc1`, the inhibition was -0.92% (inactive).

As to `Clc1ccc(/C=N\Nc2ccccc2)cc1`, the inhibition was 4.31% (inactive).

As to `CC(C)Cc1nc2oc3c(=O)[nH]cnc3c2c2c1CCCC2`, the inhibition is -0.28% (inactive).

Take `O=C(OCc1cc([N+](=O)[O-])cc2c1OCOC2)c1ccc2ccccc2n1`: the inhibition is -2.61% (inactive).

Turning to `O=C(COC(=O)c1ccc(NS(=O)(=O)c2cccs2)cc1O)Nc1nc2ccccc2s1`, the inhibition is 8.12% (inactive).

Regarding `COC(=O)c1noc(C)c1-c1ccnn1C(=O)c1ccc(C)cc1`, the inhibition is 5.18% (inactive).

On to `c1ccc(-c2nc(NCc3ccco3)c3oc4ccccc4c3n2)cc1`, for which the inhibition was 11.9% (inactive).

On to `OC1CCN(c2ncnc3c2nnn3Cc2c(F)cccc2Cl)CC1`, for which the inhibition was -1.3% (inactive).

Consider `O=C(Nc1ccccc1N1CCOCC1)c1ccccc1NS(=O)(=O)c1ccc(F)c(F)c1`, for which the inhibition is 5.56% (inactive).

Consider `CCCNC(=O)c1ccc2c(=O)n3c(-c4ccc(C)cc4)csc3nc2c1`, for which the inhibition was 10% (inactive).

As to `O=C(NCc1ccccc1)c1ccc2c(c1)C(=O)N(Cc1ccncc1)C2=O`, the inhibition was -0.3% (inactive).

As for `O=C(CCc1nc(-c2ccccc2F)no1)NCc1ccco1`, the inhibition was 8.13% (inactive).

As for `CCOc1cc(/C=C2\SC(=O)N=C2N)ccc1O`, the inhibition was 22% (inactive).

As to `CCOc1cc(/C=N\NC(=O)c2ccc(C)nc2)cc([N+](=O)[O-])c1O`, the inhibition was 19.1% (inactive).

On to `CCc1cc(=O)oc2cc(C)c(CN3CCCCC3)c(O)c12`, for which the inhibition is 13.8% (inactive).

Consider `O=C(CN1CCC(NC(=O)c2ccccc2Cl)CC1)NCc1ccco1`, for which the inhibition was 12.1% (inactive).

On to `CS(=O)(=O)N1CCC(C(=O)Nc2cccc(Cl)c2)CC1`, for which the inhibition is -2.4% (inactive).

On to `Cc1cc2c(=O)oc(-c3ccccc3Br)nc2s1`, for which the inhibition was -4.08% (inactive).

`Cc1cc(NS(=O)(=O)c2ccc(NC(=O)C(C)N3C(=O)c4ccccc4C3=O)cc2)nc(C)n1` (stereo not drawn): the inhibition was 2.55% (inactive).

For `CCN(CC)c1nc2ccccc2nc1-n1nc(C)cc1C`, the inhibition was 25.1% (active).

Consider `NC1=Nc2cccc3cccc1c23`, for which the inhibition was 3.4% (inactive).

On to `Cc1cccc2cc(CN(C(=O)c3cnccn3)C3CCCCC3)c(Cl)nc12`, for which the inhibition is 5.74% (inactive).

For `NNC(=O)c1ccc2c(c1)S(=O)(=O)NNC2=O`, the inhibition is 8% (inactive).

In the case of `Cc1[nH]c(=O)c(C#N)c2c1CSC(C)(C)C2`, the inhibition is 9.75% (inactive).

On to `CC(C)COC(=O)N(C)c1ccc(C(O)(C(F)(F)F)C(F)(F)F)cc1`, for which the inhibition is 11.6% (inactive).

Turning to `Cn1c(Sc2ccccc2Cl)c(C=O)c2ccccc21`, the inhibition is 3.59% (inactive).

Turning to `Cc1ccc(NC(=O)CCc2c(C)nc3ncnn3c2C)cc1`, the inhibition was 0.77% (inactive).

Regarding `COc1ccc(S(=O)(=O)N(NC2=NS(=O)(=O)c3ccccc32)C(=O)C(C)C)cc1`, the inhibition was 9.06% (inactive).

For the compound `O=C(NCc1n[nH]c(=S)n1-c1ccc(Br)cc1)c1ccc(S(=O)(=O)N2CCOCC2)cc1`, the inhibition is 2.45% (inactive).

On to `COc1ccc(S(=O)(=O)N(C)C)cc1NCC(=O)Nc1ccc(Br)cc1F`, for which the inhibition was 7.15% (inactive).

On to `C=CCNc1cc(C(F)(F)F)nc(-c2ccccn2)n1`, for which the inhibition is -2.8% (inactive).

Turning to `Cn1nc(C(F)(F)F)c2cc(C(=O)Nc3ccc(F)c(Cl)c3)sc21`, the inhibition is 8.67% (inactive).

As to `COC(=O)CC(N)c1ccc(Br)cc1` (stereo not drawn), the inhibition is 3.11% (inactive).

Consider `CCOC(=O)C1=C(C)NC2=C(C(=O)CCC2)C1c1ccc(O)c(OCC)c1` (stereo not drawn), for which the inhibition is -7% (inactive).

With `O=C(CCNC(=O)c1ccccc1)N=Nc1c(O)[nH]c2ccccc12`, the inhibition is 14% (inactive).

In the case of `Cc1cc2ccccc2nc1SCC(=O)N1CCCC1`, the inhibition was 11.8% (inactive).

With `Cc1ccc(CNC(=O)CCc2ccc(S(=O)(=O)NCC(C)C)cc2)cc1`, the inhibition is 8.45% (inactive).

Regarding `CCCCn1c(NS(=O)(=O)c2ccccc2)c(S(=O)(=O)c2ccc(C)cc2)c2nc3ccccc3nc21`, the inhibition is -1.2% (inactive).

Turning to `COc1ccccc1NC(=O)Nc1ccccc1N1CCOCC1`, the inhibition is 3.89% (inactive).

Consider `CCc1ccc(C(=O)CN2C(=O)NC(C)(CCc3ccccc3)C2=O)cc1` (stereo not drawn), for which the inhibition is 0.01% (inactive).

As to `COc1cc(/C=C/c2nc(-c3ccccc3O)n[nH]2)cc(OC)c1OC`, the inhibition was 1.7% (inactive).

Consider `O=C(O)CCCC(=O)Nc1ccc(Sc2ccc([N+](=O)[O-])cc2)cc1`, for which the inhibition was 2.99% (inactive).

`O=C(CCCn1ncn2c(cc3occc32)c1=O)N1CCc2ccccc2C1`: the inhibition is 2.44% (inactive).

On to `CN1C(=O)c2ccc(C(=O)NCc3ccccc3)cc2C1=O`, for which the inhibition is 5.4% (inactive).

Turning to `CCCCc1nc(NCCN)c(C#N)c2c1CSC(C)(C)C2`, the inhibition is 2.56% (inactive).

Turning to `CC(C)Nc1nc(NNc2nc(Cl)nc(NC(C)(C)C)n2)nc(NC(C)C)n1`, the inhibition was -3.65% (inactive).

As to `O=C(O)CCC(=O)N1N=C(c2ccc(Br)cc2)CC1c1cccs1` (stereo not drawn), the inhibition was 7.55% (inactive).

With `Cc1ccc(N2CC(C(=O)Nc3cccc(F)c3)CC2=O)cc1` (stereo not drawn), the inhibition was 2.83% (inactive).

`COc1ccc(CCNC(=O)[C@@H](NC(=O)c2ccccc2F)C(C)C)cc1OC`: the inhibition was 0.88% (inactive).

`O=C(O)CSc1cc(C(=O)c2cc(F)ccc2O)cn2c(=O)c3c(-c4ccccc4)csc3nc12`: the inhibition was 21.3% (inactive).

For the compound `CCOC(=O)N(CC)OC(=O)Nc1ccc(Cl)cc1`, the inhibition was 2.39% (inactive).

For `CCN1CCN(C(=O)C2CCN(Cc3cc(Cl)ccc3O)CC2)CC1`, the inhibition is 0.1% (inactive).

Regarding `CCOC(=O)N1CCN(C(=O)CCCOc2ccccc2)CC1`, the inhibition is 3.31% (inactive).

`O=C(N/N=C/c1ccco1)c1cc(Br)ccc1OCc1ccccc1`: the inhibition is 4.59% (inactive).

In the case of `COc1ccccc1NC(=O)c1ccc(-n2cncn2)nc1`, the inhibition is 18.8% (inactive).

With `O=C(NCc1ccccc1)C(c1ccc(F)cc1)N(Cc1ccc2c(c1)OCO2)C(=O)Cn1nnc(-c2cccs2)n1` (stereo not drawn), the inhibition is 1.31% (inactive).

As for `CC1(C)COC(c2coc3ccccc3c2=O)OC1`, the inhibition is 2.08% (inactive).

Turning to `Nc1cc(=O)[nH]c(SCC(=O)Nc2ccccc2-c2ccccc2)n1`, the inhibition was 2.73% (inactive).

For the compound `C[C@@H]1Cc2c(O)c(O)cc(O)c2C(=O)O1`, the inhibition is -2.7% (inactive).

Regarding `Cc1cccc(NC(=O)NCc2ccc3c(c2)OCO3)c1C`, the inhibition is -4.45% (inactive).

Take `C=CCn1c(N)cc(=O)nc1SC(C)C(=O)Nc1cccc2ccccc12` (stereo not drawn): the inhibition is 14% (inactive).

Turning to `CCOC(=O)N1CCN(S(=O)(=O)c2ccc(C(=O)Nc3sc4c(c3C#N)CCC4)cc2)CC1`, the inhibition is 4.62% (inactive).

As for `O=C(Nc1ccc(F)cc1)c1ccccc1S(=O)(=O)c1ccccc1[N+](=O)[O-]`, the inhibition is 10.1% (inactive).

Take `Cc1[nH]n(-c2ccccc2)c(=O)c1-c1ccc(Cl)cc1`: the inhibition is 17.9% (inactive).

Take `O=C(COc1cc(F)ccc1[N+](=O)[O-])Nc1ccc(N2CCOCC2)cc1`: the inhibition is 1.97% (inactive).

As to `COc1ccc(S(=O)(=O)Nc2nncs2)cc1`, the inhibition was -0.42% (inactive).

With `Cc1nn(-c2ccc3ccccc3c2)c(=O)c2ccccc12`, the inhibition is 0.56% (inactive).

Turning to `O=C(O)CSc1cc(NS(=O)(=O)c2cccc([N+](=O)[O-])c2)c2ccccc2c1O`, the inhibition was 19.8% (inactive).

Turning to `COc1cccc(Cn2nnc(C(=O)NCc3ccc(F)cc3)c2N)c1`, the inhibition is -3.49% (inactive).

As to `O=C(CN(c1ccccc1)S(=O)(=O)c1ccccc1)NCCSc1nc2ccccc2s1`, the inhibition is 4.5% (inactive).

In the case of `Cc1cccc(C)c1-n1c(C)cc(/C=N/NC(=O)CSc2ncccn2)c1C`, the inhibition is 4.32% (inactive).

Consider `CCOc1ccccc1NC(=O)Nc1cnccn1`, for which the inhibition was 8.05% (inactive).

Take `CC(c1ccccc1)N1C(=O)c2ccccc2C1O` (stereo not drawn): the inhibition is 0.46% (inactive).

As for `CCN(CC)CCC(=O)Nc1cccc2c1C(=O)c1ccccc1C2=O`, the inhibition is 7.62% (inactive).

Regarding `O=C(CS)Nc1ccc2ccccc2c1`, the inhibition is 6.21% (inactive).

`COc1ccc(/C=N/NC(=O)c2sc(C)nc2C)cc1`: the inhibition was 9.79% (inactive).

Take `COC(=O)CC[C@@H](C(=O)O)N1C(=O)c2ccccc2C1=O`: the inhibition is 1.27% (inactive).

Consider `CC(=O)N1CCN(c2ccc([N+](=O)[O-])cc2)CC1`, for which the inhibition is 3.7% (inactive).

Take `COc1ccc2nc(SCC(=O)N3CCCCCC3)c(C#N)cc2c1`: the inhibition is 6.08% (inactive).

`COc1ccc(-c2[nH]c(-c3ccccc3)nc2SCC(=O)NCc2ccco2)cc1OC`: the inhibition was 4.65% (inactive).

As for `CC(/C=C1\SC(=S)N(NC(=O)c2ccc(C)cc2)C1=O)=C\c1ccccc1`, the inhibition is 5.4% (inactive).

As to `O=C1c2ccccc2C(=O)N1n1c(=O)[nH]c2ccccc2c1=O`, the inhibition was 2.13% (inactive).

Regarding `N#C/C(=C\c1cn[nH]c1-c1ccccc1)C(=O)NC1CCCCCC1`, the inhibition is 9.74% (inactive).

In the case of `CC(=O)Nc1ccc2nc(-c3ccncc3)[nH]c2c1`, the inhibition is 10.3% (inactive).

As for `COc1ccc(CC(=O)n2[nH]c(=O)cc(C)c2=O)cc1OC`, the inhibition was 8.27% (inactive).

With `O=C(Oc1ccccc1N1C(=O)C2CCCCC2C1=O)c1ccccc1F` (stereo not drawn), the inhibition was 4.73% (inactive).

Take `C=CCN1C(=O)/C(=c2\sc3nc(=O)c(Cc4ccc(OC)c(OC)c4)nn3c2=O)c2ccccc21`: the inhibition is 11.6% (inactive).

Regarding `O=C(O)c1ccc2c(c1)C1C=CCC1C(c1ccncc1)N2` (stereo not drawn), the inhibition is 9.23% (inactive).
